About 3,200 (25%) of roughly 13,000 compounds showed an effect of 50% or more. The list shows a part of the results.

This assay has as its system P. falciparum stage V gametocytes. More on the design: BacTiter-Glo ATP luminescence viability of purified stage V gametocytes in 384-well plates, per cent inhibition versus DMSO. The settings on record: 48 h, 5 µM; inhibitor.
As usually defined, the % Inhibition is the relative decrease from the control value, in per cent. Turning to `Cc1ccc2c(c1)C1(CC(=O)N(CCc3scnc3C)C1=O)C(=O)N2Cc1ccccc1` (stereo not drawn) [TCMDC-136702], the “% Inhibition” value was 3.881%. The same measure for `COc1ccc(CN(C)Cc2ccc(NC(=O)c3cccc4c(=O)c5cccc(C)c5[nH]c34)cc2)cc1OC` [TCMDC-131852]: 2.818%; for `COc1ccc(NC(=O)[C@H](CC(C)C)Nc2cc(C)nc(NCCc3ccc(F)cc3)n2)cc1` [TCMDC-134793]: 11.38%; for `CC(C)(C)NC(=O)c1ccc(Oc2ccc(OC(F)(F)F)cc2)c(NC(=O)C(C)(C)C)c1` [TCMDC-137270]: -22.87%.

On to `CC(C)(C)OC(=O)NCc1ccc(Nc2nnc(-c3cccc(C(=O)NCCC(c4ccccc4)c4ccccc4)c3)o2)cc1` [TCMDC-134989], for which the “% Inhibition” value is recorded as 99.36%. As for `CCN(C(=O)c1ccc(NC(=O)c2cccs2)cc1)c1nc2c(C)cccc2s1` [TCMDC-125338], the figure is 37.84%. The same measure for `CCOC(=O)c1ccc(NC(=O)Nc2ccc(-c3cccc(-c4nc5ccc(F)cc5[nH]4)c3)cc2)cc1` [TCMDC-133269]: -27.05%. The same measure for `CN1CCCN(Cc2cccc(-c3ccc(NC(=O)c4ccc(Cl)cc4)cc3)c2)CC1` [TCMDC-132667]: 81.69%; for `Cc1[nH]c(C)c(-c2ccc(C#Cc3ccc(F)cc3F)cc2)c(=O)c1Br` [TCMDC-134692]: 64.24%; for `CC1(C)N=C(N)N=C(N)N1OCC1COc2ccccc2O1` (stereo not drawn) [TCMDC-131585]: 1.956%. Take `CCCCCN1CCCC1CNS(=O)(=O)c1ccc(C(=O)Nc2ccc(C(F)(F)F)cc2)cc1` (stereo not drawn) [TCMDC-133682]: the “% Inhibition” value is listed as -15.48%. As to `CC(C)C[C@@H](C(=O)N[C@@H](CCCCNC(=O)OCc1ccccc1)C(=O)Nc1nccs1)[C@H](C)N(O)C=O` [TCMDC-137184], the “% Inhibition” value is reported as -15.37%.

In the case of `COc1cc2nc(N3CCC(CNC(=O)c4ccc(-c5ccc(C#N)cc5C)cc4)CC3)nc(N)c2cc1OC` [TCMDC-138735], the “% Inhibition” value amounted to 105.2%. As to `Cc1cccc2nc(-c3ccc(-c4cccc(CN5CCCC(N)C5)c4)s3)[nH]c12.O=C(O)C(F)(F)F` (stereo not drawn) [TCMDC-133874], the “% Inhibition” value was determined as 63.62%. As for `NC1CCN(CCc2ccc(NS(=O)(=O)c3ccc(-c4ccccc4)cc3)cc2)CC1` [TCMDC-134085], the figure is 111.6%.

On to `O=C(NCCCc1ccccc1)c1csc(C2CCCN(C(=O)c3ccc(O)c(-c4cccc5ccccc45)c3)C2)n1` (stereo not drawn) [TCMDC-140154], for which the “% Inhibition” value is on record as -33.08%. The same measure for `COc1ccc2nccc([C@@H](O)CN3CCC(NCc4nc5c(OCc6ccccc6)cccc5[nH]4)CC3)c2c1` [TCMDC-141083]: 34.25%; for `Cc1ccc(NC(=O)N2CCN(CCCCCNC(=O)/C=C/c3ccc(Cl)c(Cl)c3)CC2)cc1C` [TCMDC-135732]: -3.92%; for `CCc1cc2c(=O)c(-c3nc(C)cs3)c(N)oc2c(CN2CCCCC2)c1O` [TCMDC-124016]: 0.6377%. As for `CC1CCCC(C)N1C[C@@H](O)CNS(=O)(=O)c1cccc(C(F)(F)F)c1` (stereo partly drawn) [TCMDC-134258], the figure is 4.939%. The same measure for `CC(C)N1CCC(N(Cc2ccc(-c3ccc(Cl)cc3)cc2)C(=O)Cn2c(CCc3cccc(F)c3F)nc(=O)c3ccccc32)CC1` [TCMDC-141368]: 117.4%; for `COc1ccccc1CN1CCC(NC(=O)c2ccc(-c3ccc(N(C)C)cc3)s2)CC1` [TCMDC-134357]: 85.69%.

Take `O=C(Nc1ccc(Cl)cc1)c1ccc(CN2CCCN(Cc3cccc(O)c3)CC2)cc1` [TCMDC-136406]: the “% Inhibition” value was found to be -22.52%. As to `COc1cc2c(cc1C(F)(F)F)N(C(=O)Nc1cc(-c3ccncc3)cc(-c3cccnc3)c1)CC2` [TCMDC-139040], the “% Inhibition” value was found to be -15.72%. The same measure for `COc1cc(NC(=O)/C=C/c2ccc(-c3ccccc3)cc2)ccc1OCCN(C(C)C)C(C)C` [TCMDC-139961]: -1.594%; for `C=CCc1cc(OC)ccc1OCCCOc1c(C)nc(N)nc1N` [TCMDC-131358]: 1.5%.

Regarding `COc1cc(CCNc2nc(NCc3ccccc3-c3ccccc3)nc(N3CCC(N)CC3)n2)ccc1O` [TCMDC-133443], the “% Inhibition” value is on record as 10.19%. As for `C=C(C)Cn1cc(C2CCN(CCCCNC(=O)c3sc(-c4ccc(Cl)cc4Cl)nc3CO)CC2)c2ccccc21` [TCMDC-138873], the figure is -30.06%; as for `NS(=O)(=O)c1ccc(CNC(=O)c2cnc3c(O)cccc3c2Nc2cccc(NC(=O)c3ccc(Cl)c(Cl)c3)c2)cc1.O=C(O)C(F)(F)F` [TCMDC-139608], 34.02%; as for `NC1CCCN(Cc2cccc(-c3ccc(-c4nc5ccccc5[nH]4)s3)c2)C1.O=C(O)C(F)(F)F` (stereo not drawn) [TCMDC-133870], 15.45%. The same measure for `N#Cc1ccc(CN2CCC(Oc3ccc(NC(=O)c4cccs4)cc3)CC2)cc1` [TCMDC-133953]: 32.19%; for `O=C(N[C@H]1CCN(Cc2ccc(OC3CCN(Cc4ccccc4)CC3)c(Br)c2)C1)c1ccc(Cl)c(Cl)c1` [TCMDC-140286]: 18.35%.

As to `FC(F)(F)c1cccc2c(NN=Cc3ccccc3)ccnc12` [TCMDC-142025], the “% Inhibition” value is on record as 48.45%. Regarding `CN1CCCN(Cc2ccc(-c3ccc(NC(=O)c4cccc(Cl)c4)cc3)cc2)CC1` [TCMDC-132591], the “% Inhibition” value is 42.97%.

In the case of `CN(C)c1cccc(NC(=O)NC2N=C(c3ccccc3)c3ccccc3N(CC(=O)N(C)c3ccccc3)C2=O)c1` (stereo not drawn) [TCMDC-131985], the “% Inhibition” value is listed as 33.13%. The same measure for `NC(N)=NN=Cc1c2ccccc2c(Cl)c2c(Cl)cccc12` [TCMDC-137898]: 83.04%; for `Cc1cccc2nc(-c3ccc(-c4cccc(CN5CCC(C(N)=O)CC5)c4)s3)[nH]c12.O=C(O)C(F)(F)F` [TCMDC-132690]: -2.69%; for `CC(=O)Nc1ccc(CN(Cc2ccc(F)cc2)Cc2cccc(Oc3ccccc3)c2)cc1` [TCMDC-140033]: -16.62%. The same measure for `Nc1ncc(-c2ccc(Cl)c(Cl)c2)c(N)n1` [TCMDC-138994]: 6.577%; for `C/C=C1/CN2CC[C@H]1C[C@H]2[C@H](O)c1ccnc2ccc(O)cc12` [TCMDC-138167]: 19.07%.

With `Clc1ccc(OCCC2CCN(CCCCCCCN3CCC(CCOc4ccc(Cl)c(Cl)c4)CC3)CC2)cc1Cl` [TCMDC-138967], the “% Inhibition” value came to 119.8%. Take `FC(F)c1nc2ccccc2n1-c1nc(N2CCOCC2)nc(N2CCOCC2)n1` [TCMDC-137004]: the “% Inhibition” value is on record as 98.45%. As for `c1nc2nc3c(c(Nc4ccc5c(c4)CCC5)n2n1)CCC3` [TCMDC-123573], the figure is -7.89%; as for `O=C(/C=C/c1ccc(Cl)c(Cl)c1)NCCCCCN1CCC(NC(=O)c2ccc(F)cc2F)CC1` [TCMDC-135842], -11.69%. Turning to `CC=CC1CCNC(C(O)c2ccnc3ccc(OC)cc23)C1` (stereo not drawn) [TCMDC-132000], the “% Inhibition” value was 38.01%.

On to `O=[N+]([O-])c1cccc(Nc2nccc(-c3cnn4ncccc34)n2)c1` [TCMDC-138697], for which the “% Inhibition” value is -28.72%.

On to `COc1ccc(NC(=O)[C@H](CC(C)C)Nc2cc(C)nc(Nc3ccccc3)n2)cc1` [TCMDC-134738], for which the “% Inhibition” value amounted to -4.957%. For `COc1ccccc1C(=O)Nc1ccc(Nc2nc(C)cc(N(C)C)n2)cc1` [TCMDC-124728], the “% Inhibition” value worked out at -11.89%. As for `Clc1ccc(Nc2nc(-c3ccccn3)cs2)nc1` [TCMDC-123885], the figure is 114%. The same measure for `COc1ccc2ncc(C#N)c(CCN3CCC(NCc4ccc5c(c4)OCCO5)CC3)c2c1` [TCMDC-135664]: 6.84%; for `COc1ccc2nccc(N3CCC(SCCNCc4cc5c(cn4)OCCO5)C3)c2n1` (stereo not drawn) [TCMDC-134286]: 24.01%; for `COc1cc2c(cc1N(C(C)C)S(=O)(=O)c1sc3ccc(Cl)cc3c1C)CCNCC2` [TCMDC-141465]: 91.42%. For the compound `COc1cc(C(=O)N2CCC(CCN3CCC4(CC3)CN(S(C)(=O)=O)c3ccccc34)CC2Cc2ccc(Cl)c(Cl)c2)cc(OC)c1OC` (stereo not drawn) [TCMDC-141627], the “% Inhibition” value is 50.03%. Turning to `Cc1cccc(C(=O)N2CCN(Cc3cccc(NC(=O)c4cccs4)c3)CC2)c1` [TCMDC-136328], the “% Inhibition” value is reported as 7.958%. As for `CCOC(=O)c1c(NC(=O)c2ccccc2)sc2c(O)c(CN(CC)CC)ccc12` [TCMDC-124066], the “% Inhibition” value is recorded as -13.75%.

Take `CCc1ccc(CN(CCCOc2cccc(CC(=O)NCc3cnc[nH]3)c2)Cc2ccc(-n3ccnc3)cc2)cc1` [TCMDC-134288]: the “% Inhibition” value came to 15.75%. As for `Cc1cc(-c2nc3ccc(N4CCN(C)CC4)cc3[nH]2)nn1Cc1cc(Cl)ccc1OCC(C)C` [TCMDC-136722], the figure is 42.92%; as for `COc1ccc2nccc([C@@H](O)CN3CCC(NC(=O)c4ccc(Cl)c([N+](=O)[O-])c4)CC3)c2c1` [TCMDC-141037], -23.07%.

For the compound `Cc1cnc(NCCc2ccc(F)cc2)nc1NCCC(=O)Nc1ccccc1` [TCMDC-134850], the “% Inhibition” value worked out at 59.7%. For the compound `COc1cc(C(=O)N2CCN(C(C)C)CC2)ccc1CN(C)CCCCN1CCN(c2cccc(Cl)c2Cl)CC1` [TCMDC-136506], the “% Inhibition” value stood at 104.3%. As for `CCOc1ccc(C(=O)Nc2cc(Cl)ccc2O)cc1Cl` [TCMDC-123684], the figure is -34.32%; as for `C[C@@H]1CC[C@H](NC(=O)[C@H](CC2CCCC2)NC(=O)N2CCNCC2)C(=O)CN1S(=O)(=O)c1ccccn1` [TCMDC-141571], 57.62%. On to `CN1CCN(c2cccc(NC(=O)c3ccc(-c4ccc(C#N)cc4)cc3)c2)CC1` [TCMDC-138669], for which the “% Inhibition” value is recorded as -26.05%. As for `COC(=O)C(c1ccc(NC(=O)[C@H](CC(C)C)NC(=O)OC(C)(C)C)cc1)c1ccc(NC(=O)[C@H](CC(C)C)NC(=O)OC(C)(C)C)cc1` [TCMDC-131874], the figure is -21.29%; as for `COc1ccc2nccc([C@@H](O)CN3CCC(NC(=O)C(c4cc5ccccc5o4)N4CCN(c5ccc(F)cc5)CC4)CC3)c2c1` (stereo partly drawn) [TCMDC-140996], -29.58%. As for `CC(O)C(C)(CO)NCc1ccc2c3c(cccc13)-c1ccccc1-2` (stereo not drawn) [TCMDC-138117], the figure is 15.45%; as for `COc1cccc(CNC(=O)c2cccc(-c3ccc(CN4CCC(N5CCCC5)CC4)cc3)n2)c1` [TCMDC-134416], 30.7%.

On to `Cl.Oc1ccc(Nc2nc(NCC3CCCO3)c3ccccc3n2)cc1` (stereo not drawn) [TCMDC-123730], for which the “% Inhibition” value is 79.07%. On to `CCOC(=O)/C(=N\OC(C)(C)C(=O)NCc1ccc(O)c(O)c1)c1csc(NC(c2ccccc2)(c2ccccc2)c2ccccc2)n1` [TCMDC-132099], for which the “% Inhibition” value is listed as -13.25%.

Source of the values: PMC4552634, “A New Set of Chemical Starting Points with Plasmodium falciparum Transmission-Blocking Potential for Antimalarial Drug Discovery” (PLoS ONE, 2015).
